Data as given in the supplement of paper PMC10849652.
Of roughly 7,900 targets only a part is listed; those with a hit were picked by preference. About 0.6% of all pairs of compound and target were hits.

Tests used:
Test in all cases: log2 fold change, soluble protein after heating vs DMSO (PISA); higher = thermal stabilisation; K562 cells, 10 uM, 30 min; active = over 0.2 and 3.5 SD of the protein, either way, in both replicates (recomputed)
dasatinib = compound: Cc1nc(Nc2ncc(C(=O)Nc3c(C)cccc3Cl)s2)cc(N2CCN(CCO)CC2)n1 [dasatinib]
Outline: (§1)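 Aliquots of K562 cells (2×10^6 cells/mL) treated with 10 μM compound for 30 min were heated for 3 min over 48°C-58°C. After pooling and extraction in PBS with 0.5% NP-40 at 4°C, soluble protein from a 21,000xg, 90 min spin was quantified by TMTpro 16plex LC-MS/MS with channel sums equalised. Thermal stability is expressed against control samples, from duplicates, as a log2 fold change.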

[1] = compound: Cn1cc(-c2ccc3c(c2)CCN3C(=O)Cc2cccc(C(F)(F)F)c2)c2c(N)ncnc21
Outline: as §1

[2] = compound: Cn1cc(-c2ccc3nnc(C(F)(F)c4ccc5ncccc5c4)n3n2)cn1
Outline: as §1

tipifarnib = compound: Cn1cncc1[C@@](N)(c1ccc(Cl)cc1)c1ccc2c(c1)c(-c1cccc(Cl)c1)cc(=O)n2C [tipifarnib]
Outline: as §1

mubritinib = compound: FC(F)(F)c1ccc(/C=C/c2nc(COc3ccc(CCCCn4ccnn4)cc3)co2)cc1 [mubritinib]
Outline: as §1

bafetinib = compound: Cc1ccc(NC(=O)c2ccc(CN3CC[C@H](N(C)C)C3)c(C(F)(F)F)c2)cc1Nc1nccc(-c2cncnc2)n1 [bafetinib]
Outline: as §1

[3] = compound: Cc1cccc(CC(=O)N2CCc3c2ccc(-c2cn(C)c4ncnc(N)c24)c3F)n1
Outline: as §1

nilotinib = compound: Cc1cn(-c2cc(NC(=O)c3ccc(C)c(Nc4nccc(-c5cccnc5)n4)c3)cc(C(F)(F)F)c2)cn1 [nilotinib]
Outline: as §1

[4] = compound: Cc1nc(Nc2n[nH]c3c2CN(C(=O)N[C@H](CN(C)C)c2ccccc2)C3(C)C)c2sccc2n1
Outline: as §1

[5] = compound: Cc1ncc(-c2ccnc(Nc3ccc(S(C)(=O)=O)cc3)n2)n1C(C)C
Outline: as §1

Measured: log2 fold change

ULBP1 (UniProt Q9BZM6)
inactive: dasatinib 0.083 | [1] 0.068 | [2] -0.11 | tipifarnib -0.097 | mubritinib 0.004

UTP3 (UniProt Q9NQZ2)
inactive: [3] -0.048 | dasatinib 0.168 | [1] -0.208 | [2] -0.132 | tipifarnib 0.212 | mubritinib -0.228
active: bafetinib 0.689

WDR46, A0A0G2JJL1
inactive: bafetinib 0.339 | nilotinib -0.094 | [4] 0.202 | dasatinib 0.381 | [5] 0.105 | tipifarnib 0.171 | mubritinib -0.051

UFM1 (UniProt P61960)
inactive: bafetinib 0.045 | nilotinib -0.011 | [4] 0.025 | dasatinib -0.012 | [5] 0.026 | [1] 0.008 | [2] 0.007 | tipifarnib -0.061 | mubritinib 0.087

TSC2 (UniProt P49815)
UniProt P49815, sequence (P49815 whole entry, looked up): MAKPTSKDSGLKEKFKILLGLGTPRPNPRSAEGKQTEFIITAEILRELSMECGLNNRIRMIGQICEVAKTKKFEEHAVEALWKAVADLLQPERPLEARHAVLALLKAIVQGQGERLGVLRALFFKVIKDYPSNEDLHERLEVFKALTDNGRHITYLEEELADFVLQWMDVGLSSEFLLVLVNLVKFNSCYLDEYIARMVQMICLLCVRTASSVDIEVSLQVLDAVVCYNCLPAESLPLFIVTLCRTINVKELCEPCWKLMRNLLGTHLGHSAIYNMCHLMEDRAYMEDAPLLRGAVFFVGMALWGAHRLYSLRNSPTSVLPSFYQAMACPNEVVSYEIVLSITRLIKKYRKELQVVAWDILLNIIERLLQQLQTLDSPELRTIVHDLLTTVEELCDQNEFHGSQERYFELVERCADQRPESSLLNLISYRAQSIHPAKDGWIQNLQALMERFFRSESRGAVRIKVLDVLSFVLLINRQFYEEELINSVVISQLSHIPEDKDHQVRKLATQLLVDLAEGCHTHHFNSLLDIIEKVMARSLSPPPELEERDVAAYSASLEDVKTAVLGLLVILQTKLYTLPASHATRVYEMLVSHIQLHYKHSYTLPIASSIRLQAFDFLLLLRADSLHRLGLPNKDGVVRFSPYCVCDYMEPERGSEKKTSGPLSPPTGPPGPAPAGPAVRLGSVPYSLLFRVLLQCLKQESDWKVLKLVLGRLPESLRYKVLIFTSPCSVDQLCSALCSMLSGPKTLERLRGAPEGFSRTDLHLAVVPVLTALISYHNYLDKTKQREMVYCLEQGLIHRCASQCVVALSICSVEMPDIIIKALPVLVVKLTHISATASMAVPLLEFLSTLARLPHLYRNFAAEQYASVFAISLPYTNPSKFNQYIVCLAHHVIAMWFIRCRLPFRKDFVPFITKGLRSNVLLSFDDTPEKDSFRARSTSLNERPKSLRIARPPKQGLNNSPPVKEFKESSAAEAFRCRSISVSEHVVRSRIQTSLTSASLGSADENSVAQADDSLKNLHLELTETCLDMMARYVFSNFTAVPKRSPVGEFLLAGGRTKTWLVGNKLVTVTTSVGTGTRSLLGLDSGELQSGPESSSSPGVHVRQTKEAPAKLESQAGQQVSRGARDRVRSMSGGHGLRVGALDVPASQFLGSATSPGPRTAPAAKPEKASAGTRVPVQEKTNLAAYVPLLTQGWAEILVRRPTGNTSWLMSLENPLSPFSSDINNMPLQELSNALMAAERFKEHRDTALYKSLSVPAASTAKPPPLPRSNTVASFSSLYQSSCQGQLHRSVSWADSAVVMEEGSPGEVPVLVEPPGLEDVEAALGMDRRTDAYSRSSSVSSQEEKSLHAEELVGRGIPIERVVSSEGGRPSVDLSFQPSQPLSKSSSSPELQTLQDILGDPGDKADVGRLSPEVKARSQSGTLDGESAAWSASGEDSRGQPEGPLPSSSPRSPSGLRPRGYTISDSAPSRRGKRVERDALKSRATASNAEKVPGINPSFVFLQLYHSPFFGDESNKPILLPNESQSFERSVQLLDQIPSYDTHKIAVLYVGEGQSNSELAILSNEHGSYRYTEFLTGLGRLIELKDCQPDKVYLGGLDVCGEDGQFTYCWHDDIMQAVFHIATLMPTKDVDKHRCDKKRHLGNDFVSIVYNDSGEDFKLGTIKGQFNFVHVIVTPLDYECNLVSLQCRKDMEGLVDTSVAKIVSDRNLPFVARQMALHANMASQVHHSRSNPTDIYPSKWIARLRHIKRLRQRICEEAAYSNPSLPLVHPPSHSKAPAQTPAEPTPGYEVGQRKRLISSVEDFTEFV
inactive: bafetinib -0.024 | [3] 0.109 | [1] 0.066 | [2] 0.047 | tipifarnib 0.019 | mubritinib -0.048

WARS1 (UniProt G3V227)
inactive: bafetinib 0 | dasatinib -0.164 | [1] -0.42

TOM1L2 (UniProt Q6ZVM7)
inactive: nilotinib -0.047 | [4] -0.127 | dasatinib -0.091 | [5] -0.125 | [1] 0.028

TTI2 (UniProt Q6NXR4)
inactive: bafetinib 0.06 | nilotinib -0.028 | [4] -0.068 | dasatinib -0.005 | [5] 0.077 | [1] -0.017 | [2] -0.007 | tipifarnib -0.059 | mubritinib -0.063

TRPT1 isoform 4 (UniProt Q86TN4)
inactive: [2] -0.011 | mubritinib 0.041

TUBA4A (UniProt C9JJQ8)
inactive: bafetinib 0.116 | dasatinib -0.082 | [1] 0.012 | tipifarnib 0.047

WARS1 (UniProt G3V277)
inactive: bafetinib -0.008 | [3] -0.116 | nilotinib -0.065 | [4] 0.039 | [5] -0.034 | mubritinib 0

USP48 (UniProt Q86UV5)
inactive: bafetinib 0.045 | nilotinib -0.294 | [4] -0.495 | [5] -0.016 | mubritinib 0.117

TMEM128 (UniProt Q5BJH2)
UniProt Q5BJH2, sequence (Q5BJH2 whole entry, looked up): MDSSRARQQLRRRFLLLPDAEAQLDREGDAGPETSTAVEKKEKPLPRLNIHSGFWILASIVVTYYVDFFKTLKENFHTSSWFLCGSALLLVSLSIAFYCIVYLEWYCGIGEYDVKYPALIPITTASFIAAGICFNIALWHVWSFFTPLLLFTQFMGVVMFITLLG
inactive: bafetinib -0.065 | nilotinib -0.008 | [4] 0.003 | dasatinib -0.01 | [5] -0.031 | [1] 0.061 | [2] -0.021 | tipifarnib 0.066

TXNRD1 isoform 7 (UniProt Q16881)
UniProt Q16881, sequence (Q16881 whole entry, looked up): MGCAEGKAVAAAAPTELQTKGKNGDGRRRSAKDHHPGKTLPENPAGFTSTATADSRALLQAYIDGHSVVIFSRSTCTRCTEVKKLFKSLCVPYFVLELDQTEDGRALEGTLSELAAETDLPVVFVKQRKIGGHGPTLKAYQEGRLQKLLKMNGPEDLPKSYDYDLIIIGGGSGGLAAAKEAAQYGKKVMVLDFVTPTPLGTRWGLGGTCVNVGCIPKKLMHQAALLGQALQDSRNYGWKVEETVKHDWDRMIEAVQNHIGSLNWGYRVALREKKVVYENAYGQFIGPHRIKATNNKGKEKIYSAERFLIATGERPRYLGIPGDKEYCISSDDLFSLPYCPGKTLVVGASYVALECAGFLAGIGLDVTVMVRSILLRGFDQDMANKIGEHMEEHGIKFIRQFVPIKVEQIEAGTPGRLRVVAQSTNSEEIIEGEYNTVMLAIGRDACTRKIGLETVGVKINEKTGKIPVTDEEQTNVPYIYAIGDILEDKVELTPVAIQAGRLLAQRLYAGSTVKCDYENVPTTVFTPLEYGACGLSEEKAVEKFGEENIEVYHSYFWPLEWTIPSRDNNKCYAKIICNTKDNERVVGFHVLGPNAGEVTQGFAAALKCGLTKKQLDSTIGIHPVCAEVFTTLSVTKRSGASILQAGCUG
inactive: bafetinib -0.124 | [3] 0.001 | dasatinib -0.052 | tipifarnib -0.051

XRCC1 (UniProt P18887)
inactive: [3] 0.019 | dasatinib 0 | [1] 0.123 | [2] 0.063

TTC33 (UniProt Q6PID6)
inactive: bafetinib 0.049 | [3] 0.181 | dasatinib 0.043 | [1] -0.084 | [2] -0.069 | tipifarnib -0.03 | mubritinib 0.113

TMEM9B (UniProt Q9NQ34)
inactive: bafetinib -0.039 | [3] 0.036 | nilotinib 0.005 | [4] 0.009 | [5] -0.015 | [1] 0.051 | [2] 0.164 | tipifarnib -0.108 | mubritinib 0.009

TVP23C (UniProt Q96ET8)
inactive: [3] 0.033 | dasatinib 0.056 | [1] -0.116 | tipifarnib 0.041 | mubritinib 0.04

UBA52 (UniProt P62987)
inactive: bafetinib 0.285 | [3] -0.001 | [1] -0.343 | [2] -0.16 | tipifarnib 0.247 | mubritinib -0.115

TTC26
inactive: bafetinib -0.04 | [2] 0.04

TMEM104 (UniProt Q8NE00)
inactive: [3] 0.172 | nilotinib 0.019 | [4] -0.003 | dasatinib 0.009 | [5] -0.013 | [1] 0.066 | [2] 0.095 | tipifarnib 0.035 | mubritinib -0.089

TOM1 (UniProt O60784)
UniProt O60784, sequence (O60784 whole entry, looked up): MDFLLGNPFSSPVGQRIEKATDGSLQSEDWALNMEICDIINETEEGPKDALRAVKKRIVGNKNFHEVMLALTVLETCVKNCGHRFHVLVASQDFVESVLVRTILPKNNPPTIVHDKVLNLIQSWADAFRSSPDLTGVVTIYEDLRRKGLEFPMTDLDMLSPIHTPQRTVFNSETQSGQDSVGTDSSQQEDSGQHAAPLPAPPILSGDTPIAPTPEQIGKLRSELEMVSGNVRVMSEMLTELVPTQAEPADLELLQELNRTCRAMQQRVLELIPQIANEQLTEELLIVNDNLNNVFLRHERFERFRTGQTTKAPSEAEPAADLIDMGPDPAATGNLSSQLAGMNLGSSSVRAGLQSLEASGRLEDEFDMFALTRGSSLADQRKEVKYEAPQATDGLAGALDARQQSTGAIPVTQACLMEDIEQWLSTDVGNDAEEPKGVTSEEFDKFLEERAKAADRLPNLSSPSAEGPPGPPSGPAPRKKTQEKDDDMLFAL
inactive: bafetinib -0.288 | [3] -0.105 | mubritinib -0.222

UBXN8 (UniProt O00124)
inactive: bafetinib -0.112 | [3] -0.086 | dasatinib -0.056 | [1] 0.017 | [2] -0.439 | tipifarnib 0.048

WDR75 (UniProt Q8IWA0)
UniProt Q8IWA0, sequence (Q8IWA0 whole entry, looked up): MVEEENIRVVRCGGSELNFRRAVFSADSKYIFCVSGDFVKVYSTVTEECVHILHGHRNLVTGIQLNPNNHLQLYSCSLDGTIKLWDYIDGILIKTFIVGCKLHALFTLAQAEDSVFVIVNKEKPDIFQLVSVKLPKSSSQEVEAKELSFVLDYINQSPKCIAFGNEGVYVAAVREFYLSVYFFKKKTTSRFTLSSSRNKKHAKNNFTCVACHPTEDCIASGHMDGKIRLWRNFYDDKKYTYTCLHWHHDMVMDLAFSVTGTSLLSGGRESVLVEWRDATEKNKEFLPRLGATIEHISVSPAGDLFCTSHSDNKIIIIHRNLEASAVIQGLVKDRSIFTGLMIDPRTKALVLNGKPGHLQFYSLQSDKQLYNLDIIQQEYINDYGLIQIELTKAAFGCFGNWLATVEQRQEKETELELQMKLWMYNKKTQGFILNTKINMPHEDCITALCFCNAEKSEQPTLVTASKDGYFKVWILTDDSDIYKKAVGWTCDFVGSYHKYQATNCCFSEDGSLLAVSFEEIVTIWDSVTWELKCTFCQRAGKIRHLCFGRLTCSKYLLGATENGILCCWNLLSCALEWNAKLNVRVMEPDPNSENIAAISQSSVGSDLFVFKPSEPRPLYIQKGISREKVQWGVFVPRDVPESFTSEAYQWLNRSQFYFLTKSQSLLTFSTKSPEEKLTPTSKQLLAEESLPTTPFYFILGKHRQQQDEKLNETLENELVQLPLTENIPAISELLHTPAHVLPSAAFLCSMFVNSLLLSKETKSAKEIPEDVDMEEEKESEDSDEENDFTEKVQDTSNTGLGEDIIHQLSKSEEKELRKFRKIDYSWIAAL
inactive: bafetinib 0.019 | nilotinib -0.214 | [4] 0.041 | dasatinib 0.085 | [5] 0.109 | [1] -0.252 | [2] -0.045 | tipifarnib -0.021 | mubritinib -0.329

VDAC1 (UniProt C9JI87)
inactive: bafetinib -0.152 | nilotinib -0.009 | [4] -0.048 | dasatinib 0.277 | [5] -0.106 | [1] -0.16 | [2] 0.22 | tipifarnib 0.242 | mubritinib 0.133

TRABD (UniProt Q9H4I3)
inactive: bafetinib 0.202 | [3] -0.038 | nilotinib 0.185 | [4] 0.02 | [5] -0.093 | [1] 0.145 | [2] -0.013 | tipifarnib 0.012 | mubritinib -0.032

U2AF1L5 (UniProt P0DN76)
inactive: bafetinib 0.047 | nilotinib 0.025 | [4] -0.669 | dasatinib -0.017 | [5] -0.108 | mubritinib 0.173

UCHL5 isoform 3 (UniProt Q9Y5K5)
UniProt Q9Y5K5, sequence (Q9Y5K5 whole entry, looked up): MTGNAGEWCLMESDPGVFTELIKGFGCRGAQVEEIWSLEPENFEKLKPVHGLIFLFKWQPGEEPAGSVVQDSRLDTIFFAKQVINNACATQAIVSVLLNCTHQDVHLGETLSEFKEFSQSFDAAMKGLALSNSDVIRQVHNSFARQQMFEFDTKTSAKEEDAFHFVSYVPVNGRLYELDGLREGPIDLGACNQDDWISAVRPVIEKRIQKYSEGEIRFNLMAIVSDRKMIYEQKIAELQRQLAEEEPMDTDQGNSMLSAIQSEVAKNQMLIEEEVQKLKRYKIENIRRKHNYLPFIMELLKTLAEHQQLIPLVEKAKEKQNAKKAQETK
inactive: bafetinib 0.151 | nilotinib -0.104 | [4] 0.076 | [5] -0.08 | [1] -0.052 | [2] -0.064 | tipifarnib -0.085 | mubritinib 0.049

WARS1 (UniProt G3V5U1)
inactive: bafetinib -0.569 | mubritinib -0.161

TRIQK (UniProt Q629K1)
inactive: bafetinib -0.059 | dasatinib 0.007 | [1] -0.007 | [2] -0.03 | mubritinib -0.002

UTP20 (UniProt O75691)
inactive: tipifarnib 0.089

XAB2 (UniProt Q9HCS7)
inactive: dasatinib -0.092 | [2] 0.125 | mubritinib -0.151

UBE3B (UniProt Q7Z3V4)
inactive: bafetinib -0.134 | nilotinib 0.072 | [4] 0.03 | dasatinib -0.028 | [5] 0.116 | [1] -0.062 | [2] 0.103 | tipifarnib -0.112

UBE2J2 isoform 3 (UniProt Q8N2K1)
UniProt Q8N2K1, sequence (Q8N2K1 whole entry, looked up): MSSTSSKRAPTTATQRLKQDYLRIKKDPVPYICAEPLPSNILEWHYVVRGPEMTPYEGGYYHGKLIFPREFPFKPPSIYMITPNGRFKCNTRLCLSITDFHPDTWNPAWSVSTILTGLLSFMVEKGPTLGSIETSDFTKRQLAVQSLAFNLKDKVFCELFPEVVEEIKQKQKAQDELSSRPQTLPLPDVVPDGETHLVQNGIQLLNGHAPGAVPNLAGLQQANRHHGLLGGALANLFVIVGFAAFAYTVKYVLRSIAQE
inactive: bafetinib 0.037 | [3] -0.12 | dasatinib -0.154 | [1] 0.013 | tipifarnib 0.041

UBAP2L (UniProt F8W726)
inactive: bafetinib 0.02 | [3] -0.049 | nilotinib 0.151 | [4] 0.063 | [5] -0.109 | tipifarnib 0.245 | mubritinib -0.032

TRIM5 (UniProt Q9C035)
UniProt Q9C035, sequence (Q9C035 whole entry, looked up): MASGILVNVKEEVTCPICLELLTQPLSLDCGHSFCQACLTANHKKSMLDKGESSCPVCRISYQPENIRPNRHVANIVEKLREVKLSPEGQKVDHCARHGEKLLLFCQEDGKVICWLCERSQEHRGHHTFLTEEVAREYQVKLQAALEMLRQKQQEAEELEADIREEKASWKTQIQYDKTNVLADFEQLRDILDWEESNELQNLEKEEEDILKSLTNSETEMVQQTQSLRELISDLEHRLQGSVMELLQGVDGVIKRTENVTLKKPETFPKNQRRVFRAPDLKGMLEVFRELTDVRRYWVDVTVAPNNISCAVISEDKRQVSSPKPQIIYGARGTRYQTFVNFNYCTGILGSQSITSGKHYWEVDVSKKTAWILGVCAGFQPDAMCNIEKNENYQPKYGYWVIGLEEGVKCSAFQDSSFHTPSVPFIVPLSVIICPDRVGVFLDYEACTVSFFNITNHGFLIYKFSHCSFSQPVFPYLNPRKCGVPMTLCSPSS
inactive: dasatinib -0.088 | [1] 0.013 | [2] 0.133

VPS72 isoform 2 (UniProt Q15906)
inactive: bafetinib -0.064 | nilotinib 0.086 | [4] 0.02 | dasatinib 0.044 | [5] -0.024 | [1] -0.052 | [2] 0.08 | tipifarnib 0.074 | mubritinib 0.009
